Records with an inconclusive call do not appear. Activity calls are given as the source filed them. Unless noted, the call rests on the fitted dose curve; in most records, active means well fitted curve in the direction sought with a large enough effect; inconclusive means small, poorly fitted or top-dose-only effect, or another doubt; inactive means no such curve, though single readings can be large; an effect the other way counts as inactive or inconclusive.
What was measured:
[1] = biological target: ATP-dependent 6-phosphofructokinase (Trypanosoma brucei brucei) (UniProt O15648); assay: qHTS Assay to Find Inhibitors of T. brucei phosphofructokinase: hit validation (AID 492961); further: potency means the concentration at half of the fitted maximal effect; settings: T. brucei PFK, ADP-Glo luminescence; series mostly up to 51.4 µM
Chain of ATP-dependent 6-phosphofructokinase (Trypanosoma brucei brucei) (O15648 whole entry, looked up): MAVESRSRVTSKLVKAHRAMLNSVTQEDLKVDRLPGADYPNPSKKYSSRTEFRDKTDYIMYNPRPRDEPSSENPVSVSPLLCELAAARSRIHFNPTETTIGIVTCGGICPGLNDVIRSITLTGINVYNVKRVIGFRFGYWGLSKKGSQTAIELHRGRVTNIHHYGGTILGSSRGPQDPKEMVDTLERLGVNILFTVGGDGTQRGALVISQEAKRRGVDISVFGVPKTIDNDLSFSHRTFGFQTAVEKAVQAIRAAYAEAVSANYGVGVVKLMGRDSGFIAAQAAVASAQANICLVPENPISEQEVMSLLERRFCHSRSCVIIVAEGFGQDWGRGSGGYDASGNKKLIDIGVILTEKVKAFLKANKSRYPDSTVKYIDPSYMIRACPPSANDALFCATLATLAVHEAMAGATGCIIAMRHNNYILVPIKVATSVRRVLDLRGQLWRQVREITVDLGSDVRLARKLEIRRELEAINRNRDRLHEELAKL
Procedure, shortened: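 Luminescence from ADP-Glo reports ADP generated as T. brucei PFK (1.25 nM) phosphorylates 0.5 mM fructose-6-phosphate using 0.1 mM ATP. Reactions ran 45 min at room temperature, pH 8.0.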

[2] = Validation screen for small molecules that induce genotoxicity in human embryonic kidney (HEK293T) cells expressing luciferase-tagged ELG1 (AID 493106); settings: luminescence; series mostly up to 46.1 µM; further: 0% is about no effect
Procedure, shortened: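 HEK293T cells expressing luciferase-tagged ELG1 were exposed to compound or DMSO vehicle for 16 hr at 37 °C, 5% CO2. Genotoxic stress raises ELG1 levels, so increased luciferase signal after ONE-Glo addition and 30 min at room temperature marks hits.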

[3] = Nrf2 qHTS screen for inhibitors: Validation (AID 493153; active means well fitted inhibition curve with a large enough effect in the main read-out, with a control signal flat, not every such curve was filed as active; further: potency means the concentration at half of the fitted maximal effect); settings: A549 ARE-Fluc reporter, 18-24 h; Potency: luciferase luminescence; viability change: measured here: cytotoxicity max response; luciferase luminescence, at 46.1 µM (top of the series)
Procedure, shortened: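 A549 cells carrying an ARE-driven firefly luciferase reporter, in 5% FBS OPTI-MEM, were treated with compounds in concentration-response for 18-24 h at 37°C. Viability was read by CellTiter-Fluor fluorescence, then Nrf2 activity by luciferase luminescence.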

[4] = qHTS for Inhibitors of Cell Surface uPA Generation: Validation Assay (AID 493164); settings: mouse cells, plasminogen activation; series mostly up to 38.3 µM;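 further: RAW 264.7 macrophage cells exposed to compound for 18 h; 0% is about no effect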
Procedure, shortened: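 RAW 264.7, 4000 cells/well, o/n plating; cpd 7-pt 1:5 dilution 2.45 nM–38.3 uM final; 18 h, 37 C/5% CO2; ATP-Lite, 5 s luminescence exposure.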

[5] = biological target: Peptidyl-prolyl cis-trans isomerase NIMA-interacting 1 (Homo sapiens) (UniProt Q13526); assay: qHTS Validation Assay to Find Inhibitors of Pin1 (AID 504536; active means well fitted inhibition curve with a large enough effect in the polarisation, with a control signal flat, not every such curve was filed as active; the % refers to the polarisation; further: potency means the concentration at half of the fitted maximal effect); settings: Pin1 fluorescence polarization peptide binding assay; series mostly up to 57.5 µM
Chain of Peptidyl-prolyl cis-trans isomerase NIMA-interacting 1 (Homo sapiens) (Q13526 whole entry, looked up): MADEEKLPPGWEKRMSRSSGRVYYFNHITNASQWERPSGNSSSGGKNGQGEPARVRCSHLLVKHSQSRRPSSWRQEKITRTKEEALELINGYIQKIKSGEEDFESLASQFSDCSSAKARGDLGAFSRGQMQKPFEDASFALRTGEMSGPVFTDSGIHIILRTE
Procedure, shortened: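 Fluorescence polarization competition: compounds (titration) displace HiFluor-488-labeled Pin1-1b peptide from Pin1 (0.3 uM final) in pH 7.5 HEPES buffer with DTT, 10 min at room temperature; %Activity normalized to no-enzyme wells, curves fitted.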

[6] = biological target: Phosphoglycerate kinase, glycosomal (Trypanosoma brucei brucei) (UniProt P07378); assay: qHTS Validation Assay to Find Inhibitors of Phosphoglycerate Kinase (AID 504547); settings: enzymatic PGK inhibition, coupled luminescence read-out; series mostly up to 57.5 µM; further: potency means the concentration at half of the fitted maximal effect
Chain of Phosphoglycerate kinase, glycosomal (Trypanosoma brucei brucei) (P07378 whole entry, looked up): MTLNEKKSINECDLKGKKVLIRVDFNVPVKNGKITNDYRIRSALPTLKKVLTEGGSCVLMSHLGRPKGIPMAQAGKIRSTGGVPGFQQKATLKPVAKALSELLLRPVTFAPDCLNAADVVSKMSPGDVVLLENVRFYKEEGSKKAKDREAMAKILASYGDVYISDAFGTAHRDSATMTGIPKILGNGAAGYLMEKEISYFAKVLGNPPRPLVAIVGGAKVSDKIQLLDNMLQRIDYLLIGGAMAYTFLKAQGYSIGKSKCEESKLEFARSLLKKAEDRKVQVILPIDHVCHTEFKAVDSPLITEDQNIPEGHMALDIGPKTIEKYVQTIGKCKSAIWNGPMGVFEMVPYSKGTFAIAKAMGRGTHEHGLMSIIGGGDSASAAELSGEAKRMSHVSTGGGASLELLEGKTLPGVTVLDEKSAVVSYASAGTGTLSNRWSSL
Procedure, shortened: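 PGK activity was coupled to GAPDH (100nM final), which generates the unstable substrate 1,3-bisphosphoglycerate in-well. Reactions ran 60 minutes at room temperature in 100mM TEA pH 7.6, 5mM MgCl2, 0.01% Tween-20, then Kinase-Glo Plus luminescence was read.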

[7] = biological target: ATPase family AAA domain-containing protein 5 (Homo sapiens) (UniProt Q96QE3); assay: Validation screen for small molecules that inhibit ELG1-dependent DNA repair in human embryonic kidney (HEK293T) cells expressing luciferase-tagged ELG1 (AID 493107); settings: HEK293T ELG1-luciferase level, luminescence, 5-fluorouridine co-treatment, 16 h; series mostly up to 46.1 µM; further: nearly all actives have a fitted effect of over 70% in size; further: potency means the concentration at half of the fitted maximal effect
Chain of ATPase family AAA domain-containing protein 5 (Homo sapiens) (Q96QE3 whole entry, looked up, the tested form may be a part): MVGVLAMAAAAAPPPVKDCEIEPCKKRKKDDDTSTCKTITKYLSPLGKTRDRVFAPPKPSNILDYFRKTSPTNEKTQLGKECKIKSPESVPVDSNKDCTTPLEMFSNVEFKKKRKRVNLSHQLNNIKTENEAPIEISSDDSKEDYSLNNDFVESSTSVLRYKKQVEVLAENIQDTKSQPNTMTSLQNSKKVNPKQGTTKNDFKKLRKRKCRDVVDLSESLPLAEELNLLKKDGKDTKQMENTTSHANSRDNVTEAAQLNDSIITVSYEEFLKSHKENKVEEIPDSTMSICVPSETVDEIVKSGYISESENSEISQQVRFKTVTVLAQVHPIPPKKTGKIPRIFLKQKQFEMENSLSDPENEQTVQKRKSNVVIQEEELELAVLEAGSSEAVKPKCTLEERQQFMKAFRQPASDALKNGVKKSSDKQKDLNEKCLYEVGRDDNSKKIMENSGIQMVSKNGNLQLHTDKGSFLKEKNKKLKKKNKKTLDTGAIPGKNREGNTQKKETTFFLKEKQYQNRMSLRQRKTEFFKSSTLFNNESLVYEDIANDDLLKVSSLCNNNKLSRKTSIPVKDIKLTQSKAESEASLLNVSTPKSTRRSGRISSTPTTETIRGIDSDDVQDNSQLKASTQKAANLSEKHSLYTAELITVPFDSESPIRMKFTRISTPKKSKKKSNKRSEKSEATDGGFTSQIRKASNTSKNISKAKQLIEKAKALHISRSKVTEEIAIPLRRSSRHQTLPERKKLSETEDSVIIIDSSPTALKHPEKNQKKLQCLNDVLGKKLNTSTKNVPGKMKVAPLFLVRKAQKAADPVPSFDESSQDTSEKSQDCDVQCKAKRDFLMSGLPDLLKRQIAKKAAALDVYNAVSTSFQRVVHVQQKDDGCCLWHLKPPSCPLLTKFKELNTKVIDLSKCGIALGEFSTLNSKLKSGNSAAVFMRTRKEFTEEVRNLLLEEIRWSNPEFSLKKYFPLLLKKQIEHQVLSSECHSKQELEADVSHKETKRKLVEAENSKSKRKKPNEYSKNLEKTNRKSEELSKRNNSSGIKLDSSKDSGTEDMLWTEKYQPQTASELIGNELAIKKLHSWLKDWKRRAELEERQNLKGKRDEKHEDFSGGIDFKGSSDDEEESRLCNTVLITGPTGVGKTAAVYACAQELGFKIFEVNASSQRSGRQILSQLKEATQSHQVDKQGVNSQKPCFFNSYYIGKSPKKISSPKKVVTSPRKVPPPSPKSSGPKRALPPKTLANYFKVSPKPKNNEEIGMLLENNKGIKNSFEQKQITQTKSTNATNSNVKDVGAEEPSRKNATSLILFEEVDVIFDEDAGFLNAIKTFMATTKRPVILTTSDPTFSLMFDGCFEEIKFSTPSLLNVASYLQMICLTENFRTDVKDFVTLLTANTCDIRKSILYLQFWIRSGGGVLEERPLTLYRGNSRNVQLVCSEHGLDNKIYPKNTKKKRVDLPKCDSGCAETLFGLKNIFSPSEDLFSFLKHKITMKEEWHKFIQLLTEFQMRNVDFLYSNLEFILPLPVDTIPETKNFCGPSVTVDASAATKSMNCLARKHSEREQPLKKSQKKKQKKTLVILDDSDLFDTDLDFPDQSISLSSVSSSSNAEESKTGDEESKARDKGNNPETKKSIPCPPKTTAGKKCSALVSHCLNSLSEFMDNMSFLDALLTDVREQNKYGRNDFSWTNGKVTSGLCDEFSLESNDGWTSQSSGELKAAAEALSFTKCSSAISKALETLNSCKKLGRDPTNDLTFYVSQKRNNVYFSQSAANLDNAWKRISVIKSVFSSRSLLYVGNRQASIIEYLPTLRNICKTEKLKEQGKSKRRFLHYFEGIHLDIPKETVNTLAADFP
Procedure, shortened: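 HEK293T cells expressing luciferase-tagged ELG1 were co-treated with 5-fluorouridine and compound or DMSO for 16 hr at 37 °C, 5% CO2. Luciferase activity was then read with ONE-Glo after 30 min at room temperature; suppressed signal indicates blocked ELG1 function.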

[8] = biological target: Thyrotropin-releasing hormone receptor (Homo sapiens) (UniProt P34981); assay: qHTS for Small Molecule Agonists and Allosteric Enhancers of Human TRH Receptor: Validation Screen for Agonists (AID 493127;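 active means calcium activation more than 3 SD above the typical response in the agonist read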;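 further: intracellular calcium rise by fluo-8 fluorescence before TRH EC20 addition; 0% is about no effect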); settings: TRH receptor agonist cell assay; at 2 µM; stronger effect = higher value
Chain of Thyrotropin-releasing hormone receptor (Homo sapiens) (P34981 whole entry, looked up): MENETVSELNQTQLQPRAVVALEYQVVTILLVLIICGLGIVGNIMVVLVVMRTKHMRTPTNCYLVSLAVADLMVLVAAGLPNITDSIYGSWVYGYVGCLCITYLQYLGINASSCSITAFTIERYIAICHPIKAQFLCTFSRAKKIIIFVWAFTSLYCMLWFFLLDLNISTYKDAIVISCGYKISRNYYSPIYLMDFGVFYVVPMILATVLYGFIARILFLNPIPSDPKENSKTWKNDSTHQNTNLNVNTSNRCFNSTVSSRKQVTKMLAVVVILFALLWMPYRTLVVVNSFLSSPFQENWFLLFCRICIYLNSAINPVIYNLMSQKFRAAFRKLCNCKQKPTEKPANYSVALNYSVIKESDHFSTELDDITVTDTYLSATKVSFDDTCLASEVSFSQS
Procedure, shortened: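 TRHR-expressing cells were plated overnight in serum-containing medium, then loaded with fluo-8 calcium dye at room temperature for 30 min–1.5 h. After a 10 s baseline, compound was pin-transferred and calcium fluorescence (ex 480/em 530) read kinetically for agonist response.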

[9] = biological target: Galactokinase (Homo sapiens) (UniProt P51570); assay: qHTS Validation Assay for Inhibitors of Human Galactokinase (GALK) (AID 493189); settings: purified human GALK enzyme activity, qHTS 7-point titration; series mostly up to 57.5 µM; further: potency means the concentration at half of the fitted maximal effect
Chain of Galactokinase (Homo sapiens) (P51570 whole entry, looked up): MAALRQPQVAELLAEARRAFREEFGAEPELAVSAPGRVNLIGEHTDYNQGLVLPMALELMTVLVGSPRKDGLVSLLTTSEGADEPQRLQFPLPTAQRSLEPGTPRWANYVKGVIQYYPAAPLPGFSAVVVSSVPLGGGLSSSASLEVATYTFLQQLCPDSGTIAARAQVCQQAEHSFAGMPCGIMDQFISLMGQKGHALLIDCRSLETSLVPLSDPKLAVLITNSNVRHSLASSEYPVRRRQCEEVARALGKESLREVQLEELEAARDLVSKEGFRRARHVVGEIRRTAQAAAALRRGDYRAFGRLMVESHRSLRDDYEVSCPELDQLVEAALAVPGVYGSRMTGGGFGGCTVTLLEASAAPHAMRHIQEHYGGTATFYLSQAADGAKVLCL
Procedure, shortened: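 GALK (5 nM) with 35 uM ATP and 100 uM galactose in HEPES pH8.0, MgCl2, NaCl, DTT, BSA; 1 h at room temperature. Residual ATP read by Kinase-Glo Plus luminescence after 10 min.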

[10] = Validation screen for small molecules that induce DNA re-replication in SW480 colon adenocarcinoma cells (AID 504364); settings: DNA re-replication phenotype (high-content imaging); series mostly up to 46.1 µM; further: 0% is about no effect
Procedure, shortened: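 SW480 cells seeded at 250 per well were exposed to compound or DMSO for 48 hr at 37 C, 5% CO2, then stained with Hoechst for 40 min. DNA content per nucleus was imaged (405 nm ex, 500-530 nm em).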

CC[C@@]1(O)C(=O)OCc2c1cc1n(c2=O)Cc2cc3c(CN(C)C)c(O)ccc3nc2-1
inactive: Potency [1]

Clc1ccc2nsnc2c1NC1=NCCN1
inactive: Potency [1] | Potency [2] | Potency [3] | outcome [4] | Potency [5] | Potency [6]
-2.06%: viability change [3]

Cc1ccc(C(=O)Nc2ccc(S(=O)(=O)O)c3cc(S(=O)(=O)O)cc(S(=O)(=O)O)c23)cc1NC(=O)c1cccc(NC(=O)Nc2cccc(C(=O)Nc3cc(C(=O)Nc4ccc(S(=O)(=O)O)c5cc(S(=O)(=O)O)cc(S(=O)(=O)O)c45)ccc3C)c2)c1
active: Potency [1] 7.08 µM | Potency [9] 17.8 µM | Potency [5] 0.426 µM | Potency [6] 2.69 µM
inactive: Potency [2] | Potency [7] | activation [8] 0.688% | Potency [3] | outcome [4] | Potency [10]
-15.2%: viability change [3]

CC1(CN2CCC(n3c(=O)[nH]c4ccccc43)CC2)OCc2ccccc2-n2cccc21 (stereo not drawn)
inactive: Potency [1]

COc1ccccc1OCCNCC(O)COc1cccc2[nH]c3ccccc3c12 (stereo not drawn)
inactive: Potency [1] | Potency [2] | Potency [3] | outcome [4] | Potency [5] | Potency [6]
-0.159%: viability change [3]

N[C@@H](Cc1c[nH]c2ccc(O)cc12)C(=O)O
inactive: Potency [1] | Potency [2] | Potency [7] | activation [8] 0.125% | Potency [3] | outcome [4] | Potency [9] | Potency [10] | Potency [5] | Potency [6]
-8.24%: viability change [3]

CC(C)(C)C(=O)Oc1ccc(S(=O)(=O)Nc2ccccc2C(=O)NCC(=O)O)cc1
inactive: Potency [1]

CS(=O)(=O)CCNCc1ccc(-c2ccc3ncnc(Nc4ccc(OCc5cccc(F)c5)c(Cl)c4)c3c2)o1
inactive: Potency [1]

O=C1N(c2ccccc2)c2ccccc2C1(Cc1ccncc1)Cc1ccncc1
inactive: Potency [1] | Potency [2] | Potency [7] | activation [8] 1.31% | Potency [3] | outcome [4] | Potency [9] | Potency [5] | Potency [6]
10.1%: viability change [3]

Clc1ccccc1C(c1ccccc1)(c1ccccc1)n1ccnc1
inactive: Potency [1] | Potency [2] | Potency [7] | activation [8] -13.1% | outcome [4] | Potency [9] | Potency [10] | Potency [5] | Potency [6]

COc1cc2c(c(OC)c1OC)-c1ccc(OC)c(=O)cc1[C@@H](NC(C)=O)CC2
inactive: Potency [1] | Potency [7] | activation [8] 0% | outcome [4] | Potency [9] | Potency [5] | Potency [6]

O=C1c2c(O)ccc(O)c2C(=O)c2c(NCCNCCO)ccc(NCCNCCO)c21
inactive: Potency [1] | Potency [2] | activation [8] 0.938% | outcome [4] | Potency [9] | Potency [5]
active: Potency [7] 4.61 µM

CCOC(=O)Nc1ccc(NCc2ccc(F)cc2)nc1N
inactive: Potency [1] | Potency [2] | Potency [7] | outcome [4] | Potency [10]

C[C@](N)(Cc1ccc(O)c(O)c1)C(=O)O
inactive: Potency [1] | Potency [2] | Potency [7] | activation [8] 1.25% | Potency [3] | outcome [4] | Potency [9] | Potency [5]
0.569%: viability change [3]
active: Potency [6] 2.13 µM

CC(=O)OCC(CCn1cnc2cnc(N)nc21)COC(C)=O
inactive: Potency [1]

Cc1cc(C(C)(C)C)cc(C)c1CC1=NCCN1
1.17%: viability change [3]
inactive: Potency [1] | Potency [2] | Potency [7] | Potency [3] | outcome [4] | Potency [9] | Potency [5] | Potency [6]

O=c1c(O)c(-c2ccc(O)c(O)c2)oc2cc(O)cc(O)c12
inactive: Potency [1] | Potency [2] | activation [8] 0.938% | Potency [3] | outcome [4] | Potency [9] | Potency [10]
-9.26%: viability change [3]

Cc1ccc(-c2cc(C(F)(F)F)nn2-c2ccc(S(N)(=O)=O)cc2)cc1
inactive: Potency [1]

CN(C)C(=N)N=C(N)N
inactive: Potency [1]

CN(C)CCC=C1c2ccccc2C=Cc2ccccc21
1.79%: viability change [3]
inactive: Potency [1] | Potency [2] | Potency [7] | activation [8] 1.69% | Potency [3] | outcome [4] | Potency [9] | Potency [10] | Potency [5] | Potency [6]

CN(Cc1cnc2nc(N)nc(N)c2n1)c1ccc(C(=O)N[C@@H](CCC(=O)O)C(=O)O)cc1
inactive: Potency [1] | Potency [2] | Potency [7] | outcome [4] | Potency [9] | Potency [10] | Potency [6]
active: Potency [3] 0.58 µM
-0.856%: viability change [3]

CN(C)c1nc(N(C)C)nc(N(C)C)n1
inactive: Potency [1] | Potency [2] | Potency [7] | activation [8] 0.188% | Potency [3] | outcome [4] | Potency [9] | Potency [10] | Potency [5] | Potency [6]
0%: viability change [3]

Cc1cn([C@H]2C=C[C@@H](CO)O2)c(=O)[nH]c1=O
0.63%: viability change [3]
inactive: Potency [1] | Potency [2] | Potency [7] | Potency [3] | outcome [4] | Potency [9] | Potency [5] | Potency [6]

CS(=O)(=O)Nc1ccc([N+](=O)[O-])cc1Oc1ccccc1
inactive: Potency [1] | Potency [2] | Potency [7] | activation [8] 1% | Potency [10] | Potency [5]

Nc1nc2c(ncn2COC(CO)CO)c(=O)[nH]1
inactive: Potency [1] | Potency [2] | Potency [7] | activation [8] 0.625% | Potency [3] | outcome [4] | Potency [9] | Potency [10] | Potency [5] | Potency [6]
2.85%: viability change [3]

CC(C)(Oc1ccc(C2CC2(Cl)Cl)cc1)C(=O)O (stereo not drawn)
9.29%: viability change [3]
inactive: Potency [1] | Potency [2] | Potency [7] | Potency [3] | outcome [4] | Potency [9] | Potency [10] | Potency [5] | Potency [6]

CN1C(C(=O)Nc2ccccn2)=C(O)c2ccccc2S1(=O)=O
inactive: Potency [1] | Potency [2] | Potency [7] | activation [8] 0.812% | outcome [4] | Potency [9] | Potency [5] | Potency [6]

Nc1nnc(-c2cccc(Cl)c2Cl)c(N)n1
-4.23%: viability change [3]
inactive: Potency [1] | Potency [2] | Potency [7] | activation [8] 0.938% | Potency [3] | outcome [4] | Potency [9] | Potency [5] | Potency [6]

Source: PubChem BioAssay (NCATS)
